Dicer processing – inhibitors of human Dicer processing of pre-microRNA. AID 1347074. cat-ELCCA pre-miR-21 Dicer processing, chemiluminescence; hits give high values. hit rate 6% among 47,000. z-score at 25 µM. Q9UPY3; in the data active = z-score above about 3, passing the limit was not always enough;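 also: plate controls were vehicle for no effect and no enzyme for full effect; higher signal means more uncleaved substrate so more Dicer inhibition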
* marks the source's active call; other numbers are inactive results; ! = not active in a repeat. This is one part of a sample in which hits are shown more often than they occur.

SMILES	Dicer processing
Cc1nnc(SCC(=O)Nc2sc3c(c2C#N)CCCC3)s1	3.4*
Cc1cc(NC(=S)NC(C)(C)C)ccc1Br	-0.67
CC(C)CCn1c(C2CC(=O)N(c3ccccc3)C2)nc2ccccc21 (stereo not given)	3.7*
Cn1c(-c2ccc(F)cc2)cnc1NCc1cccc(Br)c1	2.8
O=c1[nH]nc(SCCS(=O)(=O)c2ccc(F)cc2)n1C1CC1	-0.81
O=C(c1cccs1)C(O)c1cccs1 (stereo not given)	-0.15
CCOc1cccc(C(Nc2ccccn2)c2ccc3ccc(C)nc3c2O)c1 (stereo not given)	-0.34
C=CCn1c(N)c(C(=O)NCC)sc1=S	2
O=C1CC(Cc2ccc(Cl)cc2)C(=O)N1c1ccccn1 (stereo not given)	-0.83
CCOC(=O)c1sc2ccc(NC(C)=O)cc2c1C	0.11
CC(C)(C)c1ccc(C(=O)Nc2cnc3sc4ccccc4n3c2=O)cc1	-0.63
N#Cc1c(S/C=C(\O)c2ccccc2)nc2c(c1C(F)(F)F)CCCC2	1.2
Cc1ccc(C(=O)/C=C/C=C/C=C/N(C)C)cc1	4.5*
Cc1cccn2cc(-c3ccc(F)cc3)cc12	4.4*
O=C(Oc1ccc2c(c1)oc(=O)c1ccccc12)c1ccco1	-0.17
COc1ccc(C2=NN3C(C2)c2cc(Cl)ccc2OC3c2cccnc2)cc1 (stereo not given)	2.7
CC1CN(c2ccccc2)c2nc3c(c(=O)n(CC(=O)O)c(=O)n3C)n2C1 (stereo not given)	1.7
O=C(Cc1cccs1)N1c2ccccc2Sc2ccccc21	0.57
Cc1ccc(C2CC(C(F)(F)F)n3nc(C(=O)N(C)Cc4c(C)nn(C)c4C)cc3N2)cc1 (stereo not given)	0.02
O=C(O)c1cc2cc(OCc3ccccc3)ccc2[nH]1	-0.97
Nc1ccc(Sc2ccc(N)cc2C(=O)O)c(C(=O)O)c1	0.21
CN1C(=O)c2cccc3cccc(c23)S12OC(=O)c1ccccc12 (stereo not given)	-1.4
O=c1c2ccccc2cnn1Cc1nc2c3c(ncn2n1)CCC3	-0.76
CCOC(=O)NC(=S)c1ccc(OC)cc1	0.26
CCCSc1sc(C(=O)OC)c(-c2ccc(Cl)cc2)c1C#N	-3.2
SMILES	Dicer processing
Cc1c(N)cccc1-c1nc2ccccc2o1	0.93
CC(C)CCNc1nc2c(c(=O)[nH]c(=O)n2C)n1C(C)C	0.52
COc1ccc2c(c1)CCC1=C2NC(=S)NC1c1cccc(Br)c1 (stereo not given)	-1.8
CC(=N\Nc1c(Cl)cc(Cl)cc1Cl)/C(=N\O)C(=O)Nc1ccccc1	3*
CSc1ncccc1C(=O)Nc1ccc2c(c1)C(=O)OC2	-0.23
c1csc(C2Nc3ccccc3N2)c1	0.24
CC(C)N(C(=O)CSc1nc2ccccc2s1)c1ccccc1	-0.03
COc1ccc(C2C(C#N)=C(N)Oc3c2sc2ccccc32)cc1OC (stereo not given)	0.06
Cc1csc(NS(=O)(=O)c2ccc(Cl)cc2)c1-c1nc2ccccc2s1	4.2*
Nc1ccc2nc(COc3ccc(Cl)cc3)[nH]c2c1	-0.34
O=C(Nc1csc(-c2cccs2)n1)Nc1ccccc1Cl	-1.7
CCN(c1nc(C)cc(OC)n1)S(=O)(=O)c1ccc(C)cc1	2.1
CCN1CCN(Cc2nc3c(c(=O)n(C)c(=O)n3C)n2CCN2CCOCC2)CC1	-1
CSc1nnc2c(n1)OC(C)=Nc1ccc(Br)cc1-2	1.9
CC(C)c1ccc(Nc2s[nH]c(=O)c2C#N)cc1	3
CCCSc1nnc2c(n1)OC(C)=Nc1ccc(Br)cc1-2	3.7*
CCOC(=O)C(=CNc1ccc(F)cc1)C(=O)OCC	-0.11
COc1ccc(-c2[nH]c(SCc3ccccc3)nc(=S)c2C#N)cc1	0.83
COc1cccc(=O)c2c(C)n(-c3ccc(C(=O)O)cc3)c(C)c12	2.1
COc1ccc(OCCn2c(C)nc3ccccc32)cc1	0.43
Cc1nc(C)c(-c2csc(Nc3ccc(N(C)C)cc3)n2)s1	4.1*
Nc1nc(-c2cccnc2)nn1C(=O)c1ccc(Cl)cc1	-0.49
CCOC(=O)c1cc(=O)oc2cc(O)ccc12	2.4
C=CCOc1ccc(/C(O)=C2/C(=O)C(=O)N(CCOC)C23C(=O)N(CC)c2ccccc23)cc1C (stereo not given)	6*
O=[N+]([O-])C1=Cc2cc(Cl)ccc2OC1c1c(Cl)cccc1Cl (stereo not given)	2.3
SMILES	Dicer processing
O=C(c1cnc2cc(-c3ccc(Cl)cc3)nn2c1)c1cc(F)ccc1O	0.04
O=C(CSC1=NCCCCC1)c1ccc([N+](=O)[O-])cc1	-2.1
CN(C)c1ccc(C(=O)NNC(=O)c2cc([N+](=O)[O-])ccc2N)cc1	2.1
COc1ccc(C(=O)/C(C#N)=N/Nc2cccc(Cl)c2Cl)cc1	8.3*
CCCCSC1=C(C#N)C(=O)NC(CCC)S1 (stereo not given)	5.4*
O=C(CN1C2=NCCCN2c2ccccc21)c1ccc(Br)cc1	4*
O=c1sc2ccccc2c(Nc2ccccc2)c1[N+](=O)[O-]	3.6*
O=c1oc(Nc2ccccc2)nc2ccccc12	3.6*
CN(C)c1ccc(NC2CC(=O)N(c3ccc(F)cc3)C2=O)cc1 (stereo not given)	-1.6
c1ccc(-c2csc(NN=C3C4CC5CC(C4)CC3C5)n2)cc1	0.85
O=C1CSCC(=O)N1c1ccc(Cl)cn1	-3.1
COc1cccc(C2Oc3ccccc3C3CC(c4cc(OC)ccc4O)=NN32)c1 (stereo not given)	0.91
CCCN1CN=C(NS(=O)(=O)c2ccc(C)cc2)NC1	0.67
Cc1csc2ncnc(Sc3ccccc3N)c12	-5.5
O=C1CC(c2ccccc2)CC(O)=C1C=Nc1ccccc1Cl (stereo not given)	1.8
O=c1oc(-c2ccc(Cl)cc2)nc2ccccc12	0.2
Cc1nc(C(F)(F)F)nc(Sc2n[nH]c(-c3ccccc3)n2)c1C	-0.27
S=c1[nH]c(=S)c2cnc(N3CCN(c4ccccc4)CC3)nc2[nH]1	0.45
Oc1ccccc1/C=N/Nc1nc2c(Cl)cc(Cl)cc2s1	1.7
CN(C)c1ccc(C2C(C#N)=C3N=C(N)c4ccccc4N3C3=C2C(=O)CCC3)cc1 (stereo not given)	3.4*
O=C1Nc2ccc(Br)cc2/C1=N/N=C/c1ccncc1	23
O=C(CN1CCOCC1)Nc1ccccc1Sc1nccc(C(F)(F)F)n1	-1.4
CCOc1cccc(C2c3c(oc4ccc(F)cc4c3=O)C(=O)N2Cc2ccc3c(c2)OCO3)c1 (stereo not given)	0.22
Oc1ccccc1/C=N/NC(=S)Nc1cccc(Cl)c1	13*
OC(CN1CCOCC1)Cn1c2ccc(Br)cc2c2cc(Br)cc(Br)c21 (stereo not given)	0.42

Bioassay records: PubChem BioAssay, Center for Chemical Genomics, University of Michigan
